Laboratory results published in PubChem BioAssay (NCI).
This is part of a sample that, as a whole, favours compounds with a hit. Of some 83,000 tested, about 20% had one in any assay.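 Growth was measured after 48 h exposure to one concentration of compound in 96-well plates. Values under 10 count as active.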 Values without a mark were called inactive. Calls of active or inactive are those of the source.

Key:
Experiment in all cases: NCI-60 one-dose screen, 48 h (100 = growth as untreated, 0 = no growth, -100 = all killed)
Details in all cases: 10 µM unless noted
[1] = system: SR leukemia
[2] = system: RPMI-8226 leukemia
[3] = system: OVCAR-8 ovarian
[4] = system: OVCAR-5 ovarian
[5] = system: OVCAR-4 ovarian
[6] = system: SK-OV-3 ovarian
[7] = system: IGROV1 ovarian
[8] = system: OVCAR-3 ovarian
[9] = system: HS 578T breast
[10] = system: NCI/ADR-RES ovarian
[11] = system: T-47D breast
[12] = system: BT-549 breast
[13] = system: MDA-MB-435 melanoma
[14] = system: SW-620 colon
[15] = system: MCF7 breast
[16] = system: HCT-116 colon
[17] = system: HCC-2998 colon
[18] = system: KM12 colon

SMILES	growth [1]	growth [2]	growth [3]	growth [4]	growth [5]	growth [6]	growth [7]	growth [8]	growth [9]	growth [10]	growth [11]	growth [12]	growth [13]	growth [14]	growth [15]	growth [16]	growth [17]	growth [18]
CSc1ccc(N=C=C(c2ccccc2)c2ccccc2)cc1	50.7%	88.5%	89%	93.2%	110%	90.1%	95.7%	103%	86.8%	104%	81.9%	88.9%	97.4%	86%	78.5%	89.3%	100%	102%
CN(CC(=O)N(Cc1ccc(C2CCCCC2)cc1)c1ccc(C(=O)NO)cc1)S(=O)(=O)c1c(F)c(F)c(F)c(F)c1F	-4.55% (active)	62.8%	49.8%	104%	84.4%	111%	28.6%	81.7%	91.6%	90.2%	11.2%	93%	99.1%	20.1%	24.9%	75.6%	84.2%	99.4%
CCOC(=O)c1nc(Nc2cc(C)[nH]n2)c2ccccc2n1	81.1%	114%	111%	103%	82.5%	75.8%	76.2%	97.7%	71.4%	114%	82.3%	96.8%	96.8%	104%	81.5%	76.6%	107%	36.9%
Cc1cc(=O)oc2cc(Oc3nc(-c4ccc(Cl)cc4)cn4c(-c5ccc(Cl)cc5)cnc34)ccc12	50.9%	93.7%	92.5%	94.6%	85.6%	103%	97.6%	107%	87.8%	78.8%	104%	89.4%	75.5%	66.7%	73.1%	92.1%	106%	81.2%
O=[N+]([O-])c1cccc(-c2nc3sccn3c2-c2ccnc(NCCCNS(=O)(=O)c3ccc(F)cc3)n2)c1	9.01% (active)	-29.7% (active)	3.44% (active)	59.1%	-5.32% (active)	37.1%	5.03% (active)	4.12% (active)	22.2%	-15.5% (active)	-12.1% (active)	-12.1% (active)	1.66% (active)	18.3%	-8.37% (active)	4.43% (active)	58.3%	0.995% (active)
Cc1ccc2c(NCCCN(C)C)c3c(C)nn(C)c3nc2c1	5.55% (active)	27.8%	-5.26% (active)	39.3%	28.7%	39.2%	29.2%	49.3%	74.1%	45.3%	44.8%	54.3%	37.1%	23.5%	5.14% (active)	20.2%	59.3%	32.8%
Brc1cccc(-c2nc(-c3ccc4c(c3)OCCO4)co2)c1	37.7% [25 µM]	58.1% [25 µM]	71.8% [25 µM]	81.4% [25 µM]	81% [25 µM]	69.7% [25 µM]	62.1% [25 µM]	32.7% [25 µM]	65.4% [25 µM]	28.5% [25 µM]	46.6% [25 µM]	68.7% [25 µM]	-31.9% [25 µM] (active)	23% [25 µM]	37% [25 µM]	31.8% [25 µM]	92.1% [25 µM]	38.5% [25 µM]
C=C1C(=O)O[C@H]2[C@H]1CC/C(Cn1cc(Cn3ccc4ccccc43)nn1)=C\CC[C@@]1(C)O[C@@H]21	-18.4% (active)	-34.6% (active)	11%	71.5%	45.4%	101%	47.8%	-59.7% (active)	69.4%	77.9%	-17.9% (active)	58.7%	19.9%	-77.1% (active)	-73.9% (active)	-89.5% (active)	69%	66.5%
Brc1cccc(-c2cc(-c3ccc4c(c3)OCCO4)[nH]n2)c1	31.4% [25 µM]	20.8% [25 µM]	29.7% [25 µM]	39.8% [25 µM]	58.6% [25 µM]	39.5% [25 µM]	30.2% [25 µM]	-7.07% [25 µM] (active)	30% [25 µM]	4.14% [25 µM] (active)	29% [25 µM]	41.7% [25 µM]	-40.2% [25 µM] (active)	28.7% [25 µM]	10.6% [25 µM]	21% [25 µM]	44.6% [25 µM]	22.9% [25 µM]
Cc1ccc(NC(=O)c2sc3nc4c(cc3c2N)C(=O)CCC4)cc1C	22.9%	11.4%	31.6%	32.6%	76%	4.9% (active)	23.9%	-10.2% (active)	28.1%	10.9%	24.1%	48.7%	-55.5% (active)	18.9%	10.7%	28.4%	27.3%	19.5%
CCN(CC)C12CCCCC1(C)C(C#N)(C#N)C(C#N)=C(N)O2 (stereo unspecified)	92.7%	125%	93.4%	101%	100%	110%	111%	98.3%	120%	101%	98.8%	103%	96.8%	109%	105%	100%	96.3%	106%
CCN(CC)CCCNc1cc(OC)cc2nc3cc(Cl)ccc3nc12	-34.6% (active)	-14.3% (active)	-8.47% (active)	-39.3% (active)	-11% (active)	6.29% (active)	-29.9% (active)	-48.9% (active)	23.3%	-50.2% (active)	29.8%	2.46% (active)	-90.4% (active)	-36.9% (active)	-2.19% (active)	-91.8% (active)	27.5%	-51.4% (active)
CC[C@H](CO)Nc1nc(NCc2ccccc2)n2ncc(C(C)C)c2n1	-44.9% (active)	-40.6% (active)	28.6%	22.4%	11.8%	51.5%	14.5%	5.88% (active)	7.24% (active)	19.5%	28.3%	-28.1% (active)	11.3%	1.96% (active)	2.6% (active)	13.7%	-27.9% (active)	1.41% (active)
CCOC(=O)c1c2c(n3ccc(NC(=O)CCN(CC)CC)cc13)C(=O)c1ncccc1C2=O	-2.86% (active)	51.2%	57.4%	90.5%	63.8%	36.2%	47.3%	74.7%	60.8%	60.2%	55.9%	75.9%	32.7%	49.3%	-8.59% (active)	49.3%	83.1%	63.5%
CSc1ncnc2c1ncn2C1CCCO1 (stereo unspecified)	113%	104%	109%	98.3%	95.1%	104%	120%	120%	103%	101%	107%	102%	101%	116%	104%	101%	113%	110%
CC(=O)OCC1OC(OC2=C(CC=C(Cl)Cl)C(=O)c3ccccc3C2=O)C(OC(C)=O)C(OC(C)=O)C1OC(C)=O (stereo unspecified)	-3.56% (active)	9.85% (active)	18%	105%	-34.4% (active)	96%	83.4%	46.4%	96.9%	93.1%	-18.2% (active)	71.2%	89.9%	22.9%	19.9%	31.6%	102%	82.2%
O=C(CN1CCN(c2cc3c(cc2F)c(=O)c(C(=O)O)cn3C2CC2)CC1)Nc1nc(-c2ccccc2)cs1	90.5%	66.3%	52.1%	97.7%	97.5%	93.9%	84.7%	90.3%	60.5%	92.7%	72.8%	73.7%	86.6%	91.7%	86.8%	81.2%	92.6%	89.6%
